# From PubChem BioAssay
# Hits are enriched below; roughly 3.8% of the tested compounds scored in any of these assays.
# HSF1 inh – HSF1 inhibitors in luciferase reporter cells, primary screen, cell-based, NIH3T3, luminescence; NIH3T3-HGL HSE-luciferase, MG132-induced, luminescence 8 h; stronger effect = lower value; activity change, negative = inhibition, % at 7.5 µM (by protocol); 300,000 compounds, 0.77% hits;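 active means more than half of replicate wells show activity change below -50%, luminescence cut by over half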;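 further: luciferase reports HSF-1 transcriptional activity via heat shock element; 0% = median of DMSO wells and -100% = zero luminescence signal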
# HSF1 activator – HSF-1 activators, primary screen, NIH3T3-HGL cells, MG132 stress, luminescence, single point. 300,000 compounds, 1.7% hits. AID 504408, 2011. NIH3T3-HGL HSF-1 luciferase reporter, 8 h; 100% = twice DMSO control signal. activation, % at 9 µM;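 active means mean replicate activation of at least 50% with a set share of replicates each reaching 50%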;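 further: 0% = median of the neutral control wells and 100% = twice that signal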
# MITF act – activators of MITF-driven TRPM1 promoter reporter, primary screen, cell-based, SK-MEL-5, luciferase, single point. SK-MEL-5 TRPM1-promoter luciferase, 24 h; % of positive control, neutral wells = 0. activation, % at 12.5 µM. 300,000 compounds, 0.75% hits;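 active means mean activation of at least 80% with every replicate also reaching 80%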;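 further: 0% = neutral control wells and 100% = parthenolide positive control wells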
# Wnt bcat act – Wnt/beta-catenin pathway activators, primary screen, cell-based, plate reader, single point | Wnt/beta-catenin reporter cell assay, activator | activation, % at 9.35 µM | 300,000 compounds, 1.2% hits; in the data active means activation above about 30%, passing the limit was not always enough;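 further: 0% = neutral control wells and 100% = positive control wells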
# esBAF inh – Bmi1 luciferase reporter increase in mESCs, primary screen, esBAF inhibitor project, mouse ES cells, Bmi1 luciferase knock-in, single point; reporter increase, % at 12.5 µM; 350,000 compounds, 2% hits; 24 h; 100% = twice the neutral-well signal; in the data active means activation above about 40%;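 further: 0% = median of the plate's neutral control wells and 100% = double that signal; a rise in the Bmi1 reporter signal indicates esBAF inhibition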
# esBAF Ring1 qPCR – Ring1 mRNA increase in mouse ESCs, confirmation, esBAF inhibitor project, cell-based, mouse ESC, RT-qPCR, cherry-pick; shares compounds with esBAF inh; mouse ESC E14, Ring1 mRNA RT-qPCR fold change; fold change at 33 µM; 550 tested, under 10 active; AID 743176, 2013;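 active means Ring1 gene expression raised more than 2-fold over untreated cells in both replicates at either tested dose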;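 further: Ring1 transcript normalised to actin housekeeping signal by TaqMan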
# esBAF Fgf4 qPCR – Fgf4 mRNA decrease in mouse ESCs, confirmation, esBAF inhibitor project, cell-based, mouse ESC, RT-qPCR, cherry-pick | shares compounds with esBAF inh | mouse ESC E14, Fgf4 mRNA qPCR fold change; stronger effect = lower value | Fgf4 expression fold change at 33 µM | 550 compounds, 4% hits;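 active means Fgf4 expression under 0.8 fold of control in both repeat measurements at one or both tested doses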;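 further: Fgf4 transcript normalised to actin in duplex TaqMan qPCR; cells exposed to compound for 24 h before lysis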
# esBAF Bmi1 qPCR – esBAF inhibition via Bmi1 de-repression, confirmation, cell-based, RT-qPCR, mouse ESC, single point, cherry-pick; shares compounds with esBAF inh; mouse ESE14 ES cells, Bmi1 mRNA qPCR fold; stronger effect = higher value; fold change at 33 µM; 550 tested, under 10 active; AID 743180, 2013;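 active means Bmi1 expression fold change above 6 at either tested concentration, seen in replicate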
# A549 cytotox – A549 cell cytotoxicity, cytotoxicity control, plate reader, single point, cherry-pick | 550 tested, under 10 active | cell viability change % (negative = cytotoxic), % at 25 µM, hits read low | shares compounds with esBAF inh | AID 743188, 2013; call rule not given here
# HepG2 cytotox SP – HepG2 cell cytotoxicity, cytotoxicity control, plate reader, single point, cherry-pick | shares compounds with esBAF inh | stronger effect = lower value | activity change, negative = inhibition, % at 25 µM | 550 compounds, 4% hits | AID 743189, 2013; in the data active means activity change below about -50%
# HEK293 cytotox SP – HEK293 cell cytotoxicity, cytotoxicity control, plate reader, single point, cherry-pick. shares compounds with esBAF inh. activity change, negative = inhibition, % at 25 µM, hits read low. AID 743190, 2013. 550 compounds, 3% hits; in the data active means activity change below about -38%, passing the limit was not always enough
# Starred values were filed as active, the others as inactive; ? = inconclusive; nt = no result given.
SMILES,HSF1 inh,HSF1 activator,MITF act,Wnt bcat act,esBAF inh,esBAF Ring1 qPCR,esBAF Fgf4 qPCR,esBAF Bmi1 qPCR,A549 cytotox,HepG2 cytotox SP,HEK293 cytotox SP
O=C(CC(=O)c1ccccc1)c1ccccc1,nt,nt,46,1,86*,1.3,0.82,1.8,-5,-18,-3
O=C(C[C@@H]1C=C[C@@H](NC(=O)c2cccc(F)c2)[C@@H](CO)O1)NCCN1CCCC1,nt,nt,nt,nt,3,nt,nt,nt,nt,nt,nt
COc1ccc(/C=N/Nc2ccccn2)c(OC)c1OC,5,33,33,8,nt,nt,nt,nt,nt,nt,nt
COc1ccc(C(=O)NCCS(=O)(=O)NCCc2ccccc2)cc1,22,41,66,-1,56*,1.3,1.2,1.4,-1,-12,-10
Cn1c2ccccc2c(=O)c2ccc(C#Cc3ccc(N)cc3)cc21,-8,0,27,-11,16,nt,nt,nt,nt,nt,nt
O=C(C[C@@H]1C[C@@H]2c3cc(NC(=O)c4ccc5c(c4)OCO5)ccc3O[C@@H]2[C@H](CO)O1)NCc1cccnc1,nt,nt,nt,nt,-2,nt,nt,nt,nt,nt,nt
CCn1c(CSc2nc3ccccc3s2)nc2ccccc21,58,76*,18,nt,17,nt,nt,nt,nt,nt,nt
O=C(N/N=C/c1cnc2ccccc2n1)c1cccc(F)c1,-7,10,49,9,60*,1.1,1.1,1.3,4,4,3
COc1cccc(N(C(=O)c2cccs2)c2nc3ccccc3s2)c1,-67*,-74,65,nt,59*,1.4,0.97,2.9,-1,-10,-13
COc1cc2[nH]c(C(=O)N3CCc4ccccc43)cc2c(OC)c1OC,16,15,43,19,58*,0.94,1.1,2.1,4,1,-4
CCCC(=O)Nc1ccc2c(c1)C(=O)N(C)C[C@@H](OC)[C@H](C)CN(Cc1ccccc1)[C@@H](C)CO2,nt,nt,nt,nt,0,nt,nt,nt,nt,nt,nt
COc1ccc(-n2ncc3c(NCc4cccs4)ncnc32)cc1,23,47,?,27,107*,nt,nt,nt,nt,nt,nt
O=C(NCCNC(=O)c1ccccc1)c1ccccc1,2,-4,10,-4,nt,nt,nt,nt,nt,nt,nt
CC(=O)Nc1nc(-c2ccc(-c3ccccc3)cc2)cs1,nt,nt,nt,40*,68*,0.95,0.89,1.5,-12,-35,0
C[C@@H]1CN([C@@H](C)CO)C(=O)c2cc(NC(=O)CCC(F)(F)F)ccc2O[C@@H]1CN(C)Cc1ccncc1,nt,nt,nt,nt,-2,nt,nt,nt,nt,nt,nt
COc1ccc2oc3cc(Cl)ccc3c(=O)c2c1,nt,nt,nt,4,80*,1.1,?,1.4,8,-30,-10
C[C@@H]1CN([C@H](C)CO)C(=O)c2ccccc2-c2ccccc2CO[C@H]1CN(C)C(=O)Nc1ccnc(N2CCOCC2)c1,nt,nt,nt,nt,1,nt,nt,nt,nt,nt,nt
